# Compound activity: PubChem, National Center for Advancing Translational Sciences (NCATS)
# Most compounds without a hit are left out; they make up all but 1.3% or so of the library.
# EPAC1 agonist: EPAC1 (human) agonism; O95398; EPAC1 agonist qHTS, biochemical assay; response scale: 100% = response to 6.5 mM cAMP; Potency, µM (highest dose often 154 µM), for inactives: at the top dose activation, usual class: activators; 0.073% of 360,000 active; note: nearly all actives have a fitted effect of over 60% in size
#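 Read-out is the fluorescence drop as BODIPY-GDP leaves Rap1B (480 nm excitation, 540 nm emission), recorded every 5 minutes over 30 minutes. Reactions held 100 nM EPAC1, 250 nM Rap1B–BODIPY-GDP and 50 uM GDP, with 6.5 mM cAMP setting full activation.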
# EPAC1 antag: blocks human EPAC1 exchange factor; O95398; EPAC1 GEF assay, Rap1b-BODIPY-GDP exchange fluorescence; Potency, µM (doses to about 115 µM), for the others: top-dose activity change, negative = inhibition, usual class: inhibitors; 0.14% of 360,000 active; AID 720709;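 note: plate controls were vehicle for no effect and positive control for full effect; nearly all actives have a fitted effect of over 50% in size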
# EPAC2 antagonist: EPAC2 (human) antagonism; Q8WZA2; EPAC2 GEF exchange of Rap1B-BODIPY-GDP, fluorescence; Potency, µM (titrated, usually from 114 µM), for the others: top-dose activity, negative = inhibition, actives largely listed as inhibitors; 0.18% of 360,000 active; note: % is set by controls: 0 for no effect and ±100 for the full control effect; nearly all actives have a fitted effect of over 45% in size
# 12-LOX inh: inhibitors of human 12S-lipoxygenase ALOX12. P18054. purified 12hLO, xylenol orange hydroperoxide absorbance. Potency, µM (top dose mostly 108 µM), without a hit: at the highest dose activity change, negative = inhibition, actives largely listed as inhibitors. 1.1% of 580,000 active. AID 1671190; note: % is set by controls: 0 for no effect and ±100 for the full control effect
#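 Hydroperoxide product was detected by ferrous iron/xylenol orange as the 573 to 405 nm absorbance ratio. Arachidonic acid at 40 uM (final) was turned over for 30 min at room temperature by 150 nM human 12hLO, pH 7.0 Hepes buffer, after 15 min compound preincubation.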
# USP1 inh: blocks the human USP1/UAF1 deubiquitinase complex; O94782; recombinant USP1/UAF1, Ub-Rhodamine cleavage fluorescence; Potency, µM (series often up to 57.1 µM), without a hit: top-dose activity change, negative = inhibition, actives largely listed as inhibitors; 0.23% of 390,000 active; note: % is set by controls: 0 for no effect and ±100 for the full control effect; nearly all actives have a fitted effect of over 60% in size
# Target sequence (O94782 whole entry, looked up): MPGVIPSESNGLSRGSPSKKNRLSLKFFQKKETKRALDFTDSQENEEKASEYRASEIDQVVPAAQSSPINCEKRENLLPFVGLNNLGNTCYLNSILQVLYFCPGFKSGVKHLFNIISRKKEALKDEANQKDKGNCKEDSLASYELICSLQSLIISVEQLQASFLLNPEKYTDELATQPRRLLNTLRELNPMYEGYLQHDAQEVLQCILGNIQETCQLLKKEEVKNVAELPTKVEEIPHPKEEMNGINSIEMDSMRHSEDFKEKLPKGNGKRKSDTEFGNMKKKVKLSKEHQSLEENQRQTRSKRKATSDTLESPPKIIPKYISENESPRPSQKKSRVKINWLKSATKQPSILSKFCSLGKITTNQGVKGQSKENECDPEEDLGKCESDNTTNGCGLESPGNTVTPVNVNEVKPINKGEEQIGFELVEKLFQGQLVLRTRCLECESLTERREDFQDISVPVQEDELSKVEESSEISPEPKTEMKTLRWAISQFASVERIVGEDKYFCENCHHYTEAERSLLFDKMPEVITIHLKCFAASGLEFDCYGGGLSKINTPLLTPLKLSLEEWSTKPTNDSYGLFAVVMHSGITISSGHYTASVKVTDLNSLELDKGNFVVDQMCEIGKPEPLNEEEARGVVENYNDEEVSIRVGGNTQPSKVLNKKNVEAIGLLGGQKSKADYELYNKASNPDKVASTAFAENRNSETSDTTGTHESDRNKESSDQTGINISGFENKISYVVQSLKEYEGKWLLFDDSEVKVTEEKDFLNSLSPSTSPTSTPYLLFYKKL
#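 1 nM enzyme complex + cpd, 15 min RT; start with Ub-Rho 150nM final; kinetic fluorescence ex 480/em 540, 6 reads q60 s. Buffer 50mM HEPES pH 7.8, 0.5mM EDTA, 0.1 mg/ml BSA, 1mM TCEP, 0.01% Tween-20.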
# EPAC2 agonist: agonists of human EPAC2 (RAPGEF4); AID 720711; EPAC2 activation, biochemical qHTS; response scale: 100% = 6.5 mM cAMP response; Potency, µM (highest dose often 154 µM), without a hit: top-dose activation, usual class: activators; Q8WZA2; 0.079% of 360,000 active; note: nearly all actives have a fitted effect of over 50% in size
#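 Guanine nucleotide exchange by EPAC2 is measured as reduced fluorescence of BODIPY-GDP once it is released from 250 nM Rap1B. Plates are read kinetically for 30 min at room temperature; results are scaled to 6.5 mM cAMP.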
# * hit, by the source's call; ? = inconclusive; · = no result given; ! = not active in a repeat; [ ] = another dose, or the depositor's remark. Calls come from the whole dose curve; as a rule, active = well fitted curve in the direction sought with a large enough effect; inconclusive = small, poorly fitted or top-dose-only effect, or another doubt; inactive = no such curve, though single readings can be large; an effect the other way counts as inactive or inconclusive. Potency is the fitted concentration of half-maximal effect.
SMILES,EPAC1 agonist,EPAC1 antag,EPAC2 antagonist,12-LOX inh,USP1 inh,EPAC2 agonist
COc1cc2nc(C)n(CC(=O)NC3CCCc4c3[nH]c3ccccc43)c(=O)c2cc1OC (centres undefined),·,·,·,45µM*,·,·
Cn1c(SCC(=O)c2cc3cc(Cl)ccc3o2)nnc1-c1cccnc1,·,·,·,28µM*,·,·
O=C(NNC(=O)C1CCCC1)c1ccc([N+](=O)[O-])cc1Cl,·,·,·,19%,·,·
COc1ccc(-c2nc3cc(NC(=S)NC(=O)Cc4ccccc4)ccc3o2)cc1,-4%,-3%,0%,28µM*,-19%,-1%
COc1ccc(NC(=O)Nc2cccs2)cc1Cl,0%,-7%,4%,40µM*,-16%,11%
Cc1csc(NC(=O)CSc2sc3c(O)cc(=O)[nH]c3c2C#N)n1,4%,50µM*,-1%,?,?,0%
CCC1CCc2c(sc(NC(=O)c3ccc(C)cc3)c2C#N)C1 (centres undefined),·,·,·,6%,·,·
CCCn1nc(C(=O)Nc2ccc(C(C)=O)cc2)c2ccccc2c1=O,·,·,·,-2%,·,·
O=C(CN1CCN(Cc2ccc3c(c2)OCO3)CC1)N1c2ccccc2Sc2ccccc21,·,·,·,0.79µM*,·,·
CCOC(=O)c1c(C)n(S(=O)(=O)c2ccc(C)cc2)c2ccc(O)c(C(=O)O)c12,8%,-12%,-21%,56µM*,-16%,9%
COc1cccc(-c2nc(CS(=O)(=O)CC(=O)NCc3ccccc3Cl)c(C)o2)c1,·,·,·,-21%,·,·
Cc1ccc(S(=O)(=O)N2[C@@H](c3ccc(C(C)(C)C)cc3)C(C(=O)O)=CC[C@H]2c2ccc(Cl)c(Cl)c2)cc1,5%,-11%,?,35µM*,-9%,12%
Cc1nc2ccccn2c1-c1ccnc(=S)[nH]1,-11%,-13%,6%,16µM*,-7%,1%
CC1=NN(c2ccc(C)cc2)C(=O)/C1=C/c1ccc(-c2cc([N+](=O)[O-])ccc2O)o1,-4%,?,7%,20µM*,-6%,-7%
CCCNC(=O)N[C@@H]1CCC[C@@H](C(=O)NCCOC)CC(=O)N(C)C1,·,·,·,25µM*,·,·
O=C(O)/C=C\C(=O)Nc1ccccc1C#Cc1ccc(Br)cc1,14%,-3%,10µM*,?,2%,9%
COc1ccc(CCNC(=O)CSc2nc(N)c(C#N)c(-c3cccs3)c2C#N)cc1OC,-1%,32µM*,2%,21%,1%,-3%
O=C(NC(=S)Nc1ccc(-c2ccccc2)cc1)c1ccccc1,-3%,14%,-10%,?,-12%,8%
COc1ccc(C2=CC3=C(Br)C(=O)C(C)(OC(=O)c4ccco4)C(=O)C3=CO2)cc1 (centres undefined),-5%,?,?,·,25µM*,17%
CN(C)/C=C1\C=C2C(=O)c3ccccc3N2C1=O,?,-37%,418%,?,4.5µM*,35µM*
Cc1cccc(CN2CCN(S(=O)(=O)c3cnn(C)c3)CC2)c1,·,·,·,13%,·,·
Cc1ccc(N(C)S(=O)(=O)c2ccc(/C=C\c3onc(C)c3NC(=O)C3CC3)cc2)cc1C,·,·,·,-3%,·,·
O=C(O[C@@H]1OC2COC(=O)c3cc(O)c(O)c(O)c3-c3c(cc(O)c(O)c3O)C(=O)O[C@@H]([C@H]1O)[C@@H]2O)c1cc(O)c(O)c(O)c1,3%,89µM*,-14%,·,?,-2%
O=C(O)c1[nH]c2ccccc2c1C(c1cc(Br)ccc1O)c1c(C(=O)O)[nH]c2ccccc12,-2%,45µM*,-20%,?,?,-7%
Cc1coc2c1C(=O)C(=O)c1c-2ccc2c1CCCC2(C)C,-30%,?,13%,24µM*!,?,-6%
SMILES,EPAC1 agonist,EPAC1 antag,EPAC2 antagonist,12-LOX inh,USP1 inh,EPAC2 agonist
CC1(C)CC(=O)C2=C(C1)NC(SCC(=O)Nc1ccccc1)=C(C#N)C21CCCCC1,10%,7%,-11%,0%,-9%,-10%
CCN(CC)C(=S)Sc1ccc([N+](=O)[O-])cc1,·,·,·,5.6µM*,·,·
CCN(C(=O)CCC(=O)N1CCc2nc3cc(-c4ccc(OC)cc4)[nH]n3c(=O)c2C1)c1ccccc1,·,·,·,5%,·,·
Cc1cc(OCC(=O)N2CCCCC2CCN2CCCC2)cc(C)c1Cl (centres undefined),·,·,·,-18%,·,·
CC(CCc1ccccc1)N1CCN(Cc2ccccc2)CC1 (centres undefined),0%,2%,8%,5.6µM*,-22%,5%
COc1ccc(/C=C2/C(=O)N(Cc3ccccc3)N=C2C)cc1,-2%,-11%,9%,-38%,-22%,9%
O=C(CSc1nnc2ccccn12)N1CCN(S(=O)(=O)c2ccccc2)CC1,·,·,·,-6%,·,·
O=c1cc(O)nc(SCc2ccccc2)n1-c1ccc(Cl)cc1,-1%,?,3%,45µM*,-14%,6%
N#CC1=C(S)N(c2ccccc2)C(c2ccc(-c3ccc(Cl)c(Cl)c3)o2)NC1=O (centres undefined),-7%,-2%,-6%,18µM*,-11%,6%
Cc1ccc(OCCCCc2c(C)n[nH]c2C)c(C(C)(C)C)c1,·,·,·,35µM*,·,·
Cc1ccc(NS(=O)(=O)c2cc([N+](=O)[O-])ccc2NN)c(C)c1,·,·,·,40µM*,·,·
N#Cc1cc(C(=O)c2ccccc2OCC(=O)Nc2ccc(F)cc2)cn(C2CCCCC2)c1=O,·,·,·,0%,·,·
CN(Cc1cccnc1)C(=O)CCC[C@H]1NC[C@@H]2C[C@H]1CN(Cc1ccccc1)C2,·,·,·,17%,·,·
CCCCCCCCCCSCCC(=O)O,·,·,·,40µM*,·,·
Oc1ccc(/C=N/N2CCN(C3c4ccccc4-c4ccccc43)CC2)cc1,4%,-10%,7%,-8%,-1%,5%
O=C1C=C(NCc2ccccc2)c2ccccc2C1=O,-8%,?,?,?,2.5µM*,26%
COc1ccc(NC(=O)C2CC(=O)Nc3nc4ccccc4n32)c(OC)c1 (centres undefined),·,·,·,-8%,·,·
COc1ccc(C(=O)Nc2cccc(NC(=O)c3cccs3)c2)cc1OC,25%,6%,-6%,-4%,-14%,18%
CC(C)CC1C(=O)N(Cc2cn(CCC3OCCCO3)nn2)CCS(=O)(=O)N1Cc1ccc(-c2ccc(Cl)cc2)cc1 (centres undefined),-6%,0%,?,-8%,-24%,-1%
COc1cc(C(C)N)ccc1OCC(F)(F)F (centres undefined),·,·,·,4%,·,·
CCCOc1cccc(C2C(C(=O)c3cc4ccccc4o3)=C(O)C(=O)N2c2cc(C)on2)c1 (centres undefined),-8%,0%,24%,?,?,-11%
NC(=O)c1ccc(-n2nnnc2SCC(=O)c2ccc(O)c(O)c2)cc1,1%,?,1%,?,-9%,6%
